± gives the standard deviation of the averaged measurements. Whole data set: some 33,000 sequences, median “E-score (rank enrichment, -0.5 to 0.5)” near -0.0028, cut for the highest 2% near 0.23. The entries come from a sample that favours the highest values as a whole.
What follows are sequences tested on 2Sb-muMax20 (muMax20 with two 1,3-bis(methyl)benzene Cys staples, A13C/A17C and Q88C/A92C, C-terminal Lys) (assay: PBM 8-mer E-score (E-score (rank enrichment, -0.5 to 0.5)); higher = stronger preferential binding).
Description: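 Protein binding microarray (universal PBM chip covering all 10-mers in fixed probe flanks) with chemically synthesized human Max(13-93) bHLH-LZ analogs (not full-length Max) bearing noncanonical residues (hArg, Tha, Aib, Nle at 65) and aromatic Cys staples. Read-out per 8-mer (and its reverse complement): E-score (rank-based enrichment, -0.5 to 0.5) and Z-score of median probe intensity.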

| Sequence | PBM 8-mer E-score |
| --- | --- |
| TGCCCCAA | 0.304 ± 0.012 |
| ACATATAG | 0.131 ± 0.031 |
| ATGCTGAA | 0.0724 ± 0.024 |
| ATTATATC | 0.224 ± 0.0096 |
| CTTCTCTC | -0.021 ± 0.036 |
| CTCGCCAG | -0.193 ± 0.077 |
| CGTGTGAA | -0.155 ± 0.051 |
| AATAGCAG | -0.0835 ± 0.028 |
| CCAAGAAC | 0.098 ± 0.03 |
| AGAAATTA | 0.0685 ± 0.035 |
| ATACAAGC | 0.284 ± 0.043 |
| TACAGAAA | 0.256 ± 0.021 |
| ATACAAGA | -0.044 ± 0.011 |
| ATCTGTCA | 0.236 ± 0.0051 |
| AGCCCACA | 0.2403 ± 0.0014 |
| AATGCCAT | 0.0622 ± 0.045 |
| CGCCACGC | -0.118 ± 0.0025 |
| CACACTGA | -0.0965 ± 0.055 |
| GTTAGTTA | 0.108 ± 0.058 |
| CCTTTTTC | 0.0688 ± 0.1 |
| TCCATTAA | -0.0453 ± 0.043 |
| AGCGCTCA | -0.0925 ± 0.0074 |
| ACATGTGC | 0.167 ± 0.0089 |
| ATTCATTC | 0.249 ± 0.029 |
| GACGGAAC | -0.127 ± 0.049 |

| Sequence | PBM 8-mer E-score |
| --- | --- |
| CGGAATGA | -0.065 ± 0.018 |
| TCAATTGA | 0.1 ± 0.058 |
| CAATAAAC | 0.0373 ± 0.052 |
| ACGGAGAA | 0.18 ± 0.029 |
| GATTGCCC | -0.0998 ± 0.019 |
| CTTGTGTA | 0.116 ± 0.033 |
| AAATCCGA | 0.0186 ± 0.034 |
| CGATAGAA | 0.0743 ± 0.02 |
| ATGTAGTG | 0.156 ± 0.049 |
| CGAATTAA | 0.00973 ± 0.029 |
| CCTGAAAC | -0.0931 ± 0.062 |
| ATATACTA | 0.2955 ± 0.0011 |
| ATGCGGGC | -0.00019 ± 0.029 |
| ATGTCTGC | -0.0456 ± 0.036 |
| TCACGAGA | -0.0563 ± 0.015 |
| GATGAATA | 0.246 ± 0.059 |
| ATACACAG | 0.0629 ± 0.073 |
| ATATTAAG | 0.0865 ± 0.0037 |
| CGGATTCC | -0.0954 ± 0.031 |
| CCCTTGAG | 0.00432 ± 0.0094 |
| ATACGCAG | -0.0883 ± 0.0056 |
| ATTGTTTC | 0.248 ± 0.046 |
| ATGTAGAA | 0.245 ± 0.016 |
| ACTTAGAA | -0.02 ± 0.04 |
| AATAACCG | 0.0384 ± 0.018 |

| Sequence | PBM 8-mer E-score |
| --- | --- |
| GGCCACAC | -0.0997 ± 0.082 |
| ATGGTAAC | 0.184 ± 0.066 |
| AACATAAT | 0.297 ± 0.014 |
| CCTTATAC | 0.175 ± 0.015 |
| ATTCCTCC | 0.129 ± 0.052 |
| ACTTCTTA | 0.125 ± 0.057 |
| CCCCCTCA | 0.0422 ± 0.049 |
| AAATGTGG | 0.114 ± 0.11 |
| ACTGAGAA | -0.135 ± 0.097 |
| TAATTGCA | 0.178 ± 0.022 |
| GTACCTAA | 0.015 ± 0.015 |
| GACGAGGA | -0.0396 ± 0.053 |
| AGTTAATA | 0.184 ± 0.015 |
| AGGGATTA | -0.0189 ± 0.016 |
| ATATCTTA | 0.124 ± 0.0016 |
| GGATCTTA | -0.014 ± 0.071 |
| ATGGGGAG | 0.252 ± 0.011 |
| GTAGAAAA | 0.0997 ± 0.012 |
| GTTCGCTA | -0.0331 ± 0.033 |
| TACAGACA | 0.0665 ± 0.048 |
| ATATTAGA | 0.245 ± 0.0043 |
| ATGCGAGG | 0.2342 ± 0.0017 |
| CCCTCCCC | 0.157 ± 0.25 |
| AAAAAGTT | 0.16 ± 0.014 |
| AATGACCC | 0.231 ± 0.0025 |

| Sequence | PBM 8-mer E-score |
| --- | --- |
| AACATGCA | 0.203 ± 0.011 |
| ACGTGATG | 0.239 ± 0.0046 |
| ATCAATTC | 0.0558 ± 0.082 |
| AATCAACA | 0.308 ± 0.015 |
| AGGGGTAA | 0.202 ± 0.014 |
| CTCTAGTA | 0.103 ± 0.0078 |
| AATGAATA | 0.156 ± 0.018 |
| CTGGTACA | 0.0235 ± 0.024 |
| CGCCCACC | 0.312 ± 0.0061 |
| AATAATGG | 0.138 ± 0.0076 |
| CCTAAACC | 0.0137 ± 0.051 |
| ATTGATCA | 0.0679 ± 0.039 |
| ATTGGCTG | -0.0784 ± 0.03 |
| GGAATGCC | -0.081 ± 0.011 |
| CGTAGAAA | -0.0374 ± 0.016 |
| AACATATC | 0.124 ± 0.0061 |
| AATGCATT | 0.282 ± 0.018 |
| CATCTTGA | -0.0488 ± 0.041 |
| AAAATCTA | 0.00391 ± 0.078 |
| GGTGGGAA | 0.0964 ± 0.019 |
| ACCGCGGT | -0.115 ± 0.037 |
| CTCATGTA | 0.0268 ± 0.039 |
| CTGTACAA | 0.0289 ± 0.12 |
| ATGTCGCG | -0.163 ± 0.042 |
| TGAGACAA | 0.109 ± 0.058 |

| Sequence | PBM 8-mer E-score |
| --- | --- |
| GCGAAGCC | -0.143 ± 0.0091 |
| ATTACCCC | 0.226 ± 0.0063 |
| AAACATAT | 0.247 ± 0.042 |
| ATCAGCCA | -0.0692 ± 0.065 |
| AAACCTAT | -0.107 ± 0.033 |
| CATCCTGG | -0.145 ± 0.035 |
| GATCATAA | 0.278 ± 0.0031 |
| CTCCTTGC | -0.0809 ± 0.064 |
| AAATAGAT | 0.24 ± 0.044 |
| AGTCGCAT | 0.00112 ± 0.0029 |
| AGGCGGGG | 0.259 ± 0.092 |
| CTATCATA | 0.149 ± 0.03 |
| CACCCCAC | 0.319 ± 0.067 |
| CTACCGAC | -0.0505 ± 0.014 |
| TACACACA | 0.00095 ± 0.038 |
| ACAGATTC | 0.111 ± 0.028 |
| ATTGTACC | 0.178 ± 0.035 |
| CTACATTC | 0.0832 ± 0.066 |
| ACAATACC | 0.247 ± 0.01 |
| AATAATAG | 0.146 ± 0.0061 |
| ATAAACGA | 0.233 ± 0.029 |
| CGGGGGTA | 0.0309 ± 0.084 |
| AGACGTAA | 0.0336 ± 0.059 |
| GGGAATAA | 0.273 ± 0.024 |
| ATCCCCTC | 0.2637 ± 0.0019 |

| Sequence | PBM 8-mer E-score |
| --- | --- |
| ACCTATTC | -0.025 ± 0.024 |
| GATGTTTA | 0.12 ± 0.03 |
| AGGGGTTG | 0.266 ± 0.068 |
| AACCCACT | 0.059 ± 0.037 |
| AAAAGCTA | 0.236 ± 0.025 |
| CCTGAGCC | -0.241 ± 0.074 |
| AGGTAAAC | -0.0251 ± 0.11 |
| AACGCGGA | -0.0532 ± 0.04 |
| AATTGGCT | 0.131 ± 0.011 |
| AACGTGGC | 0.192 ± 0.021 |
| CAGAAAAA | -0.0726 ± 0.05 |
| AAAGTACT | 0.136 ± 0.092 |
| ATGCTTCG | 0.00498 ± 0.0021 |
| AGGTAAAG | 0.2635 ± 0.0021 |
| ATGATACA | 0.255 ± 0.0028 |
| GTGTTAAC | -0.018 ± 0.016 |
| GCTACATA | -0.0387 ± 0.017 |
| TGGGTACA | -0.0341 ± 0.055 |
| CATTGCCA | -0.0459 ± 0.045 |
| GCCATCAC | -0.154 ± 0.0083 |
| CTAATCAA | 0.277 ± 0.014 |
| ACCCACCT | 0.13 ± 0.029 |
| AACAATGC | 0.23 ± 0.044 |
| CCATCGAG | -0.0349 ± 0.043 |
| GAAGTTTA | -0.0783 ± 0.12 |

| Sequence | PBM 8-mer E-score |
| --- | --- |
| AATACAAG | 0.243 ± 0.066 |
| AGCTAAAA | -0.0318 ± 0.011 |
| AAGAGGCC | -0.129 ± 0.067 |
| AACAAGTC | 0.232 ± 0.0046 |
| CAAATTGG | 0.0841 ± 0.087 |
| CACGTGGG | 0.438 ± 0.0088 |
| CTATGCGC | -0.0257 ± 0.0089 |
| ACGTCTTA | -0.193 ± 0.025 |
| GGAGGTTA | 0.0654 ± 0.011 |
| ACCGGCTA | -0.152 ± 0.016 |
| TCCTGGCA | -0.0907 ± 0.03 |
| CCCTACGA | 0.232 ± 0.0033 |
| ATCGACGC | 0.0538 ± 0.027 |
| ATAGGCAA | 0.248 ± 0.061 |
| ATTCGGAG | -0.0732 ± 0.026 |
| CAGGACCA | -0.196 ± 0.036 |
| CAACCCTA | 0.019 ± 0.059 |
| AAGCCGCC | -0.0339 ± 0.045 |
| GGCTTCGA | -0.0528 ± 0.016 |
| AAATAACA | 0.0873 ± 0.044 |
| ATTGATGC | 0.125 ± 0.018 |
| ACACGTGC | 0.409 ± 0.0079 |
| ATGAATGA | 0.181 ± 0.035 |
| CTTACACC | -0.035 ± 0.078 |
| CACTGCGG | -0.115 ± 0.052 |

| Sequence | PBM 8-mer E-score |
| --- | --- |
| CGTGTTCC | -0.101 ± 0.093 |
| ATTACAGA | -0.121 ± 0.03 |
| ATCTCGAC | -0.0985 ± 0.011 |
| ACCCACCC | 0.417 ± 0.02 |
| AGCTTCTC | 0.245 ± 0.00095 |
| ATTGTCTA | 0.277 ± 0.0069 |
| TAGGTATA | 0.138 ± 0.011 |
| CCGAGAGC | -0.304 ± 0.02 |
| ACGCAGCA | -0.0676 ± 0.011 |
| CAAACGGA | -0.0945 ± 0.0024 |
| AATATCCA | 0.0444 ± 0.082 |
| CCTAAAGC | 0.0284 ± 0.038 |
| GGCATTAA | -0.00398 ± 0.043 |
| GAACTATC | 0.0395 ± 0.014 |
| CTACAACA | 0.0685 ± 0.041 |
| AGTATACA | 0.135 ± 0.025 |
| TAATATTA | 0.35 ± 0.0053 |
| ACCATAAG | 0.0575 ± 0.0016 |
| CGGAATGC | -0.00566 ± 0.015 |
| ACAAATTA | 0.0394 ± 0.025 |
| CCAATTAC | 0.238 ± 0.015 |
| ATTTCAGG | -0.054 ± 0.037 |
| AACCCCAG | 0.0383 ± 0.14 |
| CCGGCCCC | -0.0874 ± 0.098 |
| ATCGGCTG | -0.182 ± 0.06 |

| Sequence | PBM 8-mer E-score |
| --- | --- |
| GATACGTA | 0.081 ± 0.0043 |
| TTCAGGAA | -0.0598 ± 0.038 |
| ATTACCCG | 0.0122 ± 0.03 |
| GTGCTAAC | -0.0619 ± 0.0065 |
| CGACACAA | -0.0479 ± 0.0084 |
| ACCTTAAG | -0.0585 ± 0.037 |
| CCGACAGG | -0.121 ± 0.008 |
| ACTTAAGA | 0.00227 ± 0.079 |
| AATTAAAC | 0.19 ± 0.065 |
| AATTATTA | 0.18 ± 0.032 |
| GTTCAGGA | -0.184 ± 0.021 |
| CAATACCC | 0.216 ± 0.021 |
| CGAACCGA | -0.228 ± 0.013 |
| ACTTGGGC | 0.0763 ± 0.039 |
| ACGTGTAG | -0.0126 ± 0.035 |
| CAATCTAA | 0.0541 ± 0.078 |
| ATAAGTAT | 0.125 ± 0.033 |
| ACCCATAC | 0.119 ± 0.051 |
| CGGTAAGA | 0.00167 ± 0.075 |
